Where “and” joins values, the source holds several entries; their conditions need not be identical. Equal entries are not always repeated. Where two headings read alike, the source gives them in different places.
Tests used:
Conditions in all cases: n = 1
STK16 = tested on: STK16
STK33 = tested on: STK33
STK35 = tested on: STK35
STK36 = tested on: STK36
STK39 = tested on: STK39
SYK = tested on: SYK
SgK110 = tested on: SgK110
TAK1 = tested on: T1, TAK1
T1 construct: gene MAP3K7

TAOK1 = tested on: TAOK1
TAOK2 = tested on: TAOK2
TAOK3 = tested on: TAOK3
TBK1 = tested on: TBK1
TEC = tested on: TEC
TESK1 = tested on: TESK1
TGFBR1 = tested on: TGFBR1
TGFBR2 = tested on: TGFBR2
TIE1 = tested on: TIE1
TIE2 = tested on: T2, TIE2
T2 construct: gene TEK

TLK1 = tested on: TLK1
TLK2 = tested on: TLK2
[1] = concentration: 1 μM, replicates: in singlicate
[2] = concentration: 1 μM,replicates: in singlicate, 1 µM
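Also: KINOMEscan kinase panel screen.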

Clc1cc(Cl)cc(Nc2ccnc(Nc3cc(Cl)cc(Cl)c3)n2)c1 [GSK175726]
%Inh (STK16; [1]): 24% | %Inh (STK33; [1]): 0% | %Inh (STK35; [1]): 0% | %Inh (STK36; [1]): 39% | %Inh (STK39; [1]): 2% | %Inh (SYK; [1]): 12% | %Inh (SgK110; [1]): 0% | %Inh (TAK1; [1]): 18% | %Inh (TAOK1; [1]): 44% | %Inh (TAOK2; [1]): 6% | %Inh (TAOK3; [1]): 0% | %Inh (TBK1; [1]): 28% | %Inh (TEC; [1]): 0% | %Inh (TESK1; [1]): 20% | %Inh (TGFBR1; [1]): 0% | %Inh (TGFBR2; [1]): 7% | %Inh (TIE1; [1]): 0% | %Inh (TIE2; [1]): 0% | %Inh (TLK1; [1]): 25% | %Inh (TLK2; [1]): 3%

Cc1cc(NCC(c2ccccc2)c2ccccc2)nc(NCc2ccc(C(F)(F)F)cc2)n1 [GW497681]
%Inh (STK16; [1]): 18% | %Inh (STK33; [1]): 0% | %Inh (STK35; [1]): 0% | %Inh (STK36; [1]): 0% | %Inh (STK39; [1]): 0% | %Inh (SYK; [1]): 0% | %Inh (SgK110; [1]): 0% | %Inh (TAK1; [1]): 0% | %Inh (TAOK1; [1]): 0% | %Inh (TAOK2; [1]): 0% | %Inh (TAOK3; [1]): 0% | %Inh (TBK1; [1]): 22% | %Inh (TEC; [1]): 0% | %Inh (TESK1; [1]): 13% | %Inh (TGFBR1; [1]): 22% | %Inh (TGFBR2; [1]): 0% | %Inh (TIE1; [1]): 0% | %Inh (TIE2; [1]): 0% | %Inh (TLK1; [1]): 9% | %Inh (TLK2; [1]): 0%

Cc1ccc(NC(=O)Nc2cccc(C(F)(F)F)c2)cc1 [GSK955403]
%Inh (STK16; 1 µM): 30% | %Inh (STK33; 1 µM): 0% | %Inh (STK35; 1 µM): 0% | %Inh (STK36; 1 µM): 10% | %Inh (STK39; 1 µM): 3% | %Inh (SYK; 1 µM): 19% | %Inh (SgK110; 1 µM): 0% | %Inh (TAK1; 1 µM): 13% | %Inh (TAOK1; 1 µM): 0% | %Inh (TAOK2; 1 µM): 0% | %Inh (TAOK3; 1 µM): 0% | %Inh (TBK1; 1 µM): 33% | %Inh (TEC; 1 µM): 7% | %Inh (TESK1; 1 µM): 36% | %Inh (TGFBR1; 1 µM): 6% | %Inh (TGFBR2; 1 µM): 0% | %Inh (TIE1; 1 µM): 13% | %Inh (TIE2; 1 µM): 38% | %Inh (TLK1; 1 µM): 20% | %Inh (TLK2; 1 µM): 3%

Cl.c1ccc(-c2n[nH]cc2-c2ccnc(-c3ccc(CN4CCOCC4)cc3)c2)nc1 [GW776245]
%Inh (STK16; [1]): 17% | %Inh (STK33; [1]): 0% | %Inh (STK35; [1]): 0% | %Inh (STK36; [1]): 9% | %Inh (STK39; [1]): 0% | %Inh (SYK; [1]): 16% | %Inh (SgK110; [1]): 0% | %Inh (TAK1; [1]): 0% | %Inh (TAOK1; [1]): 0% | %Inh (TAOK2; [1]): 5% | %Inh (TAOK3; [1]): 0% | %Inh (TBK1; [1]): 61% | %Inh (TEC; [1]): 17% | %Inh (TESK1; [1]): 6% | %Inh (TGFBR1; 1 µM): 94.5% | %Inh (TGFBR2; [1]): 87% | %Inh (TIE1; [1]): 0% | %Inh (TIE2; [1]): 24% | %Inh (TLK1; [1]): 0% | %Inh (TLK2; [1]): 0%

COc1cc2ncnc(Nc3ccc4nc(-c5ccccc5)[nH]c4c3)c2cc1OC.Cl [GW282450]
%Inh (STK16; [1]): 19% | %Inh (STK33; [1]): 0% | %Inh (STK35; [1]): 0% | %Inh (STK36; [1]): 0% | %Inh (STK39; [1]): 0% | %Inh (SYK; [1]): 43% | %Inh (SgK110; [1]): 0% | %Inh (TAK1; [1]): 23% | %Inh (TAOK1; [1]): 0% | %Inh (TAOK2; [1]): 0% | %Inh (TAOK3; [1]): 0% | %Inh (TBK1; [1]): 12% | %Inh (TEC; [1]): 0% | %Inh (TESK1; [1]): 20% | %Inh (TGFBR1; [1]): 0% | %Inh (TGFBR2; [1]): 0% | %Inh (TIE1; [1]): 1% | %Inh (TIE2; [1]): 0% | %Inh (TLK1; [1]): 0% | %Inh (TLK2; [1]): 0%

Cc1ccccc1-n1cnc2c(N)ncnc21 [SKF-97510]
%Inh (STK16; [1]): 21% | %Inh (STK33; [1]): 0% | %Inh (STK35; [1]): 0% | %Inh (STK36; [1]): 27% | %Inh (STK39; [1]): 0% | %Inh (SYK; [1]): 100% | %Inh (SgK110; [1]): 0% | %Inh (TAK1; [1]): 0% | %Inh (TAOK1; [1]): 0% | %Inh (TAOK2; [1]): 0% | %Inh (TAOK3; [1]): 0% | %Inh (TBK1; [1]): 7% | %Inh (TEC; [1]): 9% | %Inh (TESK1; [1]): 3% | %Inh (TGFBR1; [1]): 0% | %Inh (TGFBR2; [1]): 0% | %Inh (TIE1; [1]): 0% | %Inh (TIE2; [1]): 0% | %Inh (TLK1; [1]): 81% | %Inh (TLK2; [1]): 7%

Cc1cc(-c2ccc3c(c2)CC[C@@H](N[C@@H](C)c2ccccc2)C3)cnc1N.Cl [GW412617]
%Inh (STK16; [1]): 22% | %Inh (STK33; [1]): 7% | %Inh (STK35; [1]): 10% | %Inh (STK36; [1]): 0% | %Inh (STK39; [1]): 1% | %Inh (SYK; [1]): 35% | %Inh (SgK110; [1]): 0% | %Inh (TAK1; [1]): 42% | %Inh (TAOK1; [1]): 14% | %Inh (TAOK2; [1]): 0% | %Inh (TAOK3; [1]): 14% | %Inh (TBK1; [1]): 11% | %Inh (TEC; [1]): 1% | %Inh (TESK1; [1]): 11% | %Inh (TGFBR1; [1]): 0% | %Inh (TGFBR2; [1]): 20% | %Inh (TIE1; [1]): 35% | %Inh (TIE2; [1]): 0% | %Inh (TLK1; [1]): 4% | %Inh (TLK2; [1]): 0%

CSc1nn2c(=O)cc(N3CCOCC3)nc2n1Cc1cccc(C(F)(F)F)c1C [GSK2363608]
%Inh (STK16; [2]): 23% and 13% | %Inh (STK33; [1]): 0% | %Inh (STK35; [1]): 0% | %Inh (STK36; [1]): 0% | %Inh (STK39; [2]): 8% and 13% | %Inh (SYK; [2]): 30% and 26% | %Inh (SgK110; [2]): 0% and 6% | %Inh (TAK1; [1]): 0% | %Inh (TAOK1; [1]): 0% | %Inh (TAOK2; [1]): 0% | %Inh (TAOK3; [1]): 0% | %Inh (TBK1; [2]): 20% and 5% | %Inh (TEC; [1]): 7% | %Inh (TESK1; [1]): 19% | %Inh (TGFBR1; [2]): 11% and 17% | %Inh (TGFBR2; [1]): 0% | %Inh (TIE1; [2]): 0% and 2% | %Inh (TIE2; [1]): 0% | %Inh (TLK1; [2]): 8% and 0% | %Inh (TLK2; [1]): 0%

Cc1ccc(NC(=O)Nc2cccc(Cl)c2)cc1-c1ccc(C(=O)Nc2ccncc2)cc1 [GSK1398468]
%Inh (STK16; [1]): 9% | %Inh (STK33; [1]): 0% | %Inh (STK35; [1]): 0% | %Inh (STK36; [1]): 1% | %Inh (STK39; [1]): 0% | %Inh (SYK; [1]): 3% | %Inh (SgK110; [1]): 0% | %Inh (TAK1; [1]): 0% | %Inh (TAOK1; [1]): 0% | %Inh (TAOK2; [1]): 0% | %Inh (TAOK3; [1]): 0% | %Inh (TBK1; [1]): 5% | %Inh (TEC; [1]): 13% | %Inh (TESK1; [1]): 18% | %Inh (TGFBR1; [1]): 30% | %Inh (TGFBR2; [1]): 0% | %Inh (TIE1; [1]): 0% | %Inh (TIE2; [1]): 0% | %Inh (TLK1; [1]): 0% | %Inh (TLK2; [1]): 12%

Cn1cncc1-c1ccc2ncnc(Nc3ccc(OCc4ccccc4)cc3)c2c1 [GW320571]
%Inh (STK16; [1]): 5% | %Inh (STK33; [1]): 20% | %Inh (STK35; [1]): 10% | %Inh (STK36; [1]): 0% | %Inh (STK39; [1]): 7% | %Inh (SYK; [1]): 0% | %Inh (SgK110; [1]): 0% | %Inh (TAK1; [1]): 0% | %Inh (TAOK1; [1]): 0% | %Inh (TAOK2; [1]): 0% | %Inh (TAOK3; [1]): 0% | %Inh (TBK1; [1]): 0% | %Inh (TEC; [1]): 6% | %Inh (TESK1; [1]): 11% | %Inh (TGFBR1; [1]): 5% | %Inh (TGFBR2; [1]): 29% | %Inh (TIE1; [1]): 30% | %Inh (TIE2; [1]): 0% | %Inh (TLK1; [1]): 4% | %Inh (TLK2; [1]): 0%

Cl.NC(=O)c1cccc(Nc2nccc(Nc3ccc(Oc4cccc(Cl)c4)c(Cl)c3)n2)c1 [GW659008]
%Inh (STK16; [1]): 38% | %Inh (STK33; [1]): 0% | %Inh (STK35; [1]): 0% | %Inh (STK36; [1]): 0% | %Inh (STK39; [1]): 12% | %Inh (SYK; [1]): 1% | %Inh (SgK110; [1]): 0% | %Inh (TAK1; [1]): 0% | %Inh (TAOK1; [1]): 0% | %Inh (TAOK2; [1]): 0% | %Inh (TAOK3; [1]): 0% | %Inh (TBK1; [1]): 7% | %Inh (TEC; [1]): 10% | %Inh (TESK1; [1]): 40% | %Inh (TGFBR1; [1]): 0% | %Inh (TGFBR2; [1]): 12% | %Inh (TIE1; [1]): 12% | %Inh (TIE2; [1]): 1% | %Inh (TLK1; [1]): 0% | %Inh (TLK2; [1]): 0%
